PubChem BioAssay (EPA / NIEHS)
Activity calls are given as the source filed them. Rule for the calls: active = hit-call score of the fitted dose curve at least 0.9, where 1 is the maximum; inactive = score below 0.9.

Legend:
[1] = UKN5_HCS_SBAD2_cell_viability: Viability Assessment in the University of Konstanz (UKN) Leist Lab Neurite Outgrowth Assay in human iPSC-derived immature Dorsal Root Ganglia Neurons (UKN5) (AID 2284056)
Procedure, shortened: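 iPSC-derived immature peripheral neurons (SBAD2) seeded on Matrigel with CHIR99021, SU5402 and DAPT, dosed 1 h later for 24 h. Viability from Hoechst H-33342 and calcein-AM live staining, high-content imaging; bidirectional fit versus DMSO.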

[2] = UKN5_HCS_SBAD2_neurite_outgrowth: University of Konstanz (UKN) Leist Lab Neurite Outgrowth Assay in human iPSC-derived immature Dorsal Root Ganglia Neurons (UKN5) (AID 2284070); conditions: actives raise or lower the signal
Procedure, shortened: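 Cryopreserved SBAD2 peripheral neurons were seeded at 100.000 cells/cm2 in N2-S/KSR medium containing CHIR99021, SU5402 and DAPT, then exposed to compounds for 24 h. Neurite area from calcein-AM high-content imaging was fitted bidirectionally against DMSO.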

| SMILES | outcome [1] | AC50 [2] | AC50 [1] |
| --- | --- | --- | --- |
| S=C(S)NCCNC(=S)S.[Mn+2].[S-]C([S-])=NCCN=C([S-])[S-].[Zn+2] | inactive | 15 µM (active) |  |
| S=C([S-])NCCNC(=S)[S-].[Mn+2] |  | 4.28 µM (active) | 7.5 µM (active) |
